According to PubChem BioAssay:
A number with no mark means an inactive call. Active and inactive are the calls of the source.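 The calls were made as follows: active = inhibition above the hit cutoff set in the earlier primary screen (cut at about 27% in these data); inactive = the rest.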

Target: Protein phosphatase methylesterase 1 (Homo sapiens) (UniProt Q9Y570)
Test: PME-1 inhibitor activity retest, confirmation, biochemical, fluorescence polarization, FP-Rh probe, triplicate (AID 2171);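 also: 0% = enzyme with DMSO and 100% = wells lacking PME-1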
Conditions: recombinant PME-1, FP-Rh probe fluorescence polarization; at 5.9 µM; hits give high values

Protein phosphatase methylesterase 1 (Homo sapiens), sequence (Q9Y570 whole entry, looked up): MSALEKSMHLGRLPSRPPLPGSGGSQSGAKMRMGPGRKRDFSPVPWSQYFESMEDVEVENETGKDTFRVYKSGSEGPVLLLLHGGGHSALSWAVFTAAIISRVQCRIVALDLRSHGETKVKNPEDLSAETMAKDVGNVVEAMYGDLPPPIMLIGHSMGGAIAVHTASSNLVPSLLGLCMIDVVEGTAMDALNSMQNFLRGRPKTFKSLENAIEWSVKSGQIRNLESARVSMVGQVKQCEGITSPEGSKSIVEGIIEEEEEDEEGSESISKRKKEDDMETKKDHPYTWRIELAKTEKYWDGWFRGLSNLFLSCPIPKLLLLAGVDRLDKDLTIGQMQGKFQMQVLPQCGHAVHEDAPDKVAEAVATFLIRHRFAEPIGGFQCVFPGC

SMILES	inhibition
O=C1CC(N(O)c2ccccc2)C(=O)N1c1cc(Cl)cc(Cl)c1 (stereo not given)	5.35%
CCOC(=O)C(C)On1c(-c2ccccc2)nc2ccc([N+](=O)[O-])cc21 (stereo not given)	34.2% (active)
CC(C)Oc1ccc(S(=O)(=O)N2CCCCC2)cc1NC(=O)CN1C(=O)NC(C)(c2ccccc2)C1=O (stereo not given)	42.6% (active)
Nc1cc2nsnc2cc1Br	34.7% (active)
CCNc1cc(O)ccc1C	2.02%
O=C(NCCC1=CCCCC1)C1CCN(S(=O)(=O)c2cccs2)CC1	25.6%
Cc1ccc(NC(=S)NNc2ccc([N+](=O)[O-])cc2S(=O)(=O)Nc2ccccc2C(=O)O)cc1C	60.2% (active)
CCc1ccc(S(=O)(=O)/N=C2\C=C(Nc3ccc(C(=O)O)cc3)C(=O)c3ccccc32)cc1	33.3% (active)
Cc1ccc(S(=O)(=O)c2nnn3c2nc(N2CCOCC2)c2ccccc23)c(C)c1	21.9%
COc1ccc2[nH]c(=O)c(-c3noc(-c4ccccc4)n3)cc2c1	28.2% (active)
Oc1ccc(Nc2nc3ccccc3nc2Nc2ccc(O)cc2)cc1	-0.74%
O=[N+]([O-])c1ccc(C2Nc3cccc4cccc(c34)N2)cc1	35.9% (active)
O=C(O)CSc1cc(NS(=O)(=O)c2ccc(Br)cc2)c2ccccc2c1O	3.78%
CCC(C)c1ccc(S(=O)(=O)N2CCN(C(=O)COc3ccc4c(C)cc(=O)oc4c3)CC2)cc1 (stereo not given)	0.33%
CCCn1c(N)c(C(=O)CN(C)CC(=O)Nc2ccccc2CC)c(=O)[nH]c1=O	20.4%
On1onc2c3cc(-c4ccccc4)nc3ccc21	49.3% (active)
COc1ccc(-c2nc(-c3ccccc3)c(-c3cc([N+](=O)[O-])ccc3C)[nH]2)cc1O	-4.82%
COc1cc(NC(=O)c2cc3ccccc3cc2O)c(OC)cc1Cl	9.45%
CCc1ccc(S(=O)(=O)/N=C2\C=C(Nc3cccc(C(=O)O)c3)C(=O)c3ccccc32)cc1	38.4% (active)
Fc1cc(F)c2nc(Nc3nc4cc5c(cc4s3)OCO5)sc2c1	29.5% (active)

SMILES	inhibition
Cc1cccc(NC(=O)CN2C(=O)S/C(=C\c3ccc(O)c([N+](=O)[O-])c3)C2=O)c1	24.7%
Cc1noc(C)c1CSc1nc2ccccc2nc1NS(=O)(=O)c1ccc(Cl)cc1	36% (active)
CCc1ccc2nc3sc(C(=O)Nc4nnc(CC)s4)c(N)c3cc2c1	57.6% (active)
COc1ccc(-c2cc(-c3c(O)c(OC)c4occc4c3OC)[nH]n2)cc1	19.9%
COc1cc2c(cc1NC(=O)Nc1ccccc1)oc1ccccc12	-9.58%
COCCCNc1c2c3c(cccc3[nH]c1=O)C(=O)c1ccccc1-2	133% (active)
COc1ccc2c(c1)CC/C(=C\Nc1ccc3c(c1)OCO3)C2=O	36.9% (active)
O=c1cc(N2CCCCC2)c(-c2ccccc2)nn1Cc1c(Cl)cccc1Cl	25.3%
S=C(Nc1ccc(N2CCOCC2)cc1)Nc1ccc2nc(-c3ccco3)c(-c3ccco3)nc2c1	24.7%
Cc1c(C(=O)O)cccc1-c1ccc(/C=N/Nc2ccc(Br)cc2)o1	39.6% (active)
O=C1C(CSCc2ccccc2)NC(=S)N1c1ccccc1 (stereo not given)	5.6%
O=C(O)COc1ccccc1/C=N/Nc1ccc(S(=O)(=O)Nc2ccc(Cl)cc2)cc1[N+](=O)[O-]	62.7% (active)
Cc1cc(N/N=C/c2c(O)ccc3ccccc23)nc(-c2ccccc2O)n1	23.6%
COc1ccc(-c2cc(-c3cc(OC)ccc3O)[nH]n2)cc1	71% (active)
O=C(N/N=C/c1c[nH]c2ccccc12)c1cc(-c2cccc3ccccc23)n[nH]1	2.43%
Oc1ccc(/C=C/c2ccc3cccc(O)c3n2)cc1Br	23.9%
COc1ccccc1-c1sc2ccccc2c1-c1ccc(C(C)=O)cc1	-9.37%
Cc1ccc(-c2nc(Nc3ccc(O)cc3)c3ccccc3n2)cc1	6.25%
Nc1n[nH]c(C2CC2)c1N=Nc1ccc(Cl)c(Cl)c1	20.6%
Oc1c(Br)cc(Br)c(/C=N/n2c(-c3ccccc3)n[nH]c2=S)c1Br	45.5% (active)
